Assay outcomes from PubChem BioAssay.
TEAD-YAP block – TEAD-YAP interaction inhibition | HEK-TIYL cells, TEAD-Gal4/YAP UAS-luciferase luminescence | inhibition, % at 9.12 µM | 640,000 compounds, 1.4% hits; in the data active means inhibition above about 32%;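 further: 0% = median of test compound wells and 100% = reference inhibitor wells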
MITF inh – human MITF inhibition, primary screen | inhibition, % at 2.6 µM | AlphaScreen MITF homodimerization, bead proximity signal | 650,000 compounds, 0.91% hits; in the data active means inhibition above about 50%;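 further: 0% = vehicle wells with protein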
FBW7 act – activators of human E3 ligase FBW7. 650,000 compounds, 0.13% hits. normalized activity (activation), % at 26.1 µM. AlphaScreen FBW7–phospho-cyclin E peptide binding, activator screen; in the data active means normalized activity above about 1.9%;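 further: purified mutant Fbw7 with reduced substrate affinity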
GPR151 ag – activates the human receptor GPR151; PathHunter beta-arrestin GPR151 cells, luminescence; 650,000 compounds, 1% hits; activation, % at 11.2 µM; in the data active means activation above about 4.9%;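 further: 0% = median of compound wells and 100% = cells with positive control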
Target sequence (Q8TDV0 whole entry, looked up): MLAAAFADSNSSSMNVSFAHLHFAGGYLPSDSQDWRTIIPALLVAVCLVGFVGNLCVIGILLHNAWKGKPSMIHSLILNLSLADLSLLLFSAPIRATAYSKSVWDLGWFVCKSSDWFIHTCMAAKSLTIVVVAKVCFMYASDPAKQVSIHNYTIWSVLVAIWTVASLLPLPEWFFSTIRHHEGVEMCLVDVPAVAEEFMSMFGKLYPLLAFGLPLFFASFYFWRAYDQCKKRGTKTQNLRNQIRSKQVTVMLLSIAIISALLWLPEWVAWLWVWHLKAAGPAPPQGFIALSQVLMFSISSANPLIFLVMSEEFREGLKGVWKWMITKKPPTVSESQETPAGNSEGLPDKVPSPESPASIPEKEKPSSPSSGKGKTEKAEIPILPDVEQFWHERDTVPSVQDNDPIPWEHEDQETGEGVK
GPR151 conf act – confirmation of human GPR151 activators; shares compounds with GPR151 ag; GPR151 PathHunter beta-arrestin cells, luminescence, 90 min; % of EA-reagent control over plate median; activation, % at 11.2 µM; 6,700 tested, under 10 active;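 active means mean percent activation across replicates above the confirmation screen cutoff of 4.91%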
GPR119 counter – GPR119 activation, counter-screen for GPR151 activators | shares compounds with GPR151 ag | GPR119 PathHunter beta-arrestin cells, luminescence, 90 min; 0 = compound-well median, 100 = enzyme-acceptor control | activation, % at 11.2 µM | 6,700 compounds, 0.3% hits | AID 1508611;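 active means mean percent activation in the counterscreen above 29.09%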;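 further: counterscreen on off-target GPR119 to flag nonselective hits from the GPR151 activator screen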
* = called active by the depositor; . = no result shown; ! = a repeat was not active. A selection: hits, their analogues and other compounds. The true share with any hit is near 3.4%.

SMILES	TEAD-YAP block	MITF inh	FBW7 act	GPR151 ag	GPR151 conf act	GPR119 counter
CCOc1ccccc1N1CCN(Cc2cc(OC)c(OC)cc2[N+](=O)[O-])CC1	-1	35	0	-1	.	.
O=C1NC2(CCN(Cc3ccc(F)c(F)c3)CC2)Oc2ccccc21	-1	2	0	1	.	.
CCOC(=O)c1c(NC(=S)NC(=O)c2cccs2)sc(C)c1C	2	4	0	2	.	.
CS(=O)(=O)N1CCN(Cc2ccccc2)CC1C(=O)NCc1ccccc1 (stereo unspecified)	-5	-12	0	0	.	.
CC(=O)N1CCCN(c2nc3cc(C)cc(C)c3cc2C#N)CC1	11	13	0	7.2*	-1	0
CCOC(=O)COn1c(=O)c(-c2ccc(Oc3ccccc3)cc2)[n+]([O-])c2ccccc21	-12	-10	0	5.3*	0	-6
CCOc1ccc(-c2n[nH]c(C)c2Oc2ccc(F)cc2)c(O)c1	1	-4	0	4.9*	0	-10
CCN1CCN(Cc2ccc(OCc3ccccc3)c(OC)c2)CC1	-5	-1	0	0	.	.
CCOC(=O)c1cccc(C(=O)Nc2ccccc2C(=O)OC)n1	1	21	0	-2	.	.
CN(C)c1ccc(NC(=O)CC2NCCNC2=O)cc1 (stereo unspecified)	-5	7	0	5.0*	-1	1
Cc1ccc(C(=O)Nc2ccc(NC(=O)c3ccccc3N)cc2)cc1	-8	-1	1	5.3*	1	12
CC(=O)c1ccc(OCC[N+](C)(C)Cc2ccccc2)cc1	2	1	0	3	.	.
COc1ccc(-c2noc(CN3CCN(c4ccc(F)cc4)CC3)n2)c(OC)c1OC	0	11	0	6.5*	0	-9
O=C(Nc1cc(C(F)(F)F)ccc1Cl)c1cc([N+](=O)[O-])ccc1Cl	-3	-6	0	0	.	.
COc1ccc(Cc2nnc(SCC(=O)Nc3ccc(C)c([N+](=O)[O-])c3)o2)cc1	8	10	0	7.4*	0	-9
COC(=O)c1cc(CNC(=O)[C@@H]2C[C@@H]3C=C[C@H]2C3)cc(NC(=O)C2CCCCC2)c1	-9	-16	0	1	.	.
COc1ccc(NC(=O)NC(C)C2CCCO2)cc1OC (stereo unspecified)	4	6	0	2	.	.
O=C(NCC(c1ccc2c(c1)OCO2)N1CCOCC1)C(=O)Nc1ccc(F)cc1F (stereo unspecified)	-14	-15	0	-2	.	.
CN1CCN(C(=O)c2ccc(-c3nc(NCc4nc5ccccc5[nH]4)c4ncn(-c5ccccc5)c4n3)cc2)CC1	12	9	0	1	.	.
O=C1NCC(O)=C1C=Nc1ccccc1	3	-2	0	5.2*	-2	-15
CCOc1cccc2sc(NC(=O)C3=COCCO3)nc12	-17	2	0	6.6*	0	10
CCSc1nnc(NC(=O)c2cc(Cl)ccc2Cl)s1	3	2	0	-1	.	.
O=[N+]([O-])c1ccc(N2CCN(Cc3cccc([N+](=O)[O-])c3)CC2)cc1	12	16	0	-1	.	.
O=C(CCC(=O)OCC(=O)c1ccc(Cl)c(Cl)c1)Nc1ccccc1	-1	-1	0	5.5*	1	1
O=C1CCCN1CCCNc1nc2ccccc2c2nc(-c3cccnc3)nn12	20	10	0	6.3*	1	15
SMILES	TEAD-YAP block	MITF inh	FBW7 act	GPR151 ag	GPR151 conf act	GPR119 counter
CCOc1cc(C)c(C(C)C)cc1S(=O)(=O)N1CCN(C)CC1	2	5	0	2	.	.
COc1ccc(C(=O)Nc2ccc(S(=O)(=O)Nc3ccc(F)cc3)cc2)cc1	0	6	1	-1	.	.
O=C(CCS(=O)(=O)c1ccc2c(c1)OCC(=O)N2)Nc1ccc(OC(F)(F)F)cc1	0	10	0	7.1*	-1	-10
CC(C)C(C)NC(=O)CSc1nnc(COc2ccccc2Cl)o1 (stereo unspecified)	10	8	0	7.7*	-1	-3
Cc1nccn1CCNC(=O)c1cccn(C)c1=O	0	7	0	1	.	.
O=c1cc(N2CCOCC2)oc2c(-c3ccccc3)cccc12	-7	5	0	5.4*!	0	-6
CS(=O)(=O)c1ccc(N2CCN(S(=O)(=O)c3cccs3)CC2)c(F)c1	-7	7	0	2	.	.
COc1cc(OC)c(OC)cc1CN1CCCN(C)CC1	3	37	0	0	.	.
